CtBP-E1A inh = qHTS Assay for Inhibitors of the CtBP/E1A Interaction; CtBP / adenovirus E1A interaction (AlphaScreen); AlphaScreen GST-E1A/His-CtBP binding, 1536-well; active compounds read low; AID 651724, 2012; activity change, % (test concentration not listed); 340,000 tested, 0.49% active; in the data active = activity change below about -65%; inconclusive = mostly about -30% to -63%
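Protein mix (5X: 125 nM each GST-E1A, His-CtBP) was incubated with pinned compound 2 h at 37 deg C in dark, in 50 mM Tris pH 8.0 buffer with 300 mM NaCl. Glutathione donor and nickel acceptor beads followed; AlphaScreen signal read after 1 h.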
HepG2 tox = qHTS for Inhibitors of TGF-b: Cytotox Counterscreen; HepG2 CAGA-GFP viability, ATP luminescence, 18 h; Potency, µM (doses to about 46.1 µM), actives largely listed as cytotoxic; 410,000 tested, 0.76% active; AID 588856, 2011
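HepG2 CAGA-GFP cells (1000/well, DMEM with 1% FBS) received compound, then TGF-beta at 500 pg/mL final, and were incubated 18 hours at 37 degrees C. Viability was read by CellTiter-Glo luminescence. Media-only wells were set as complete cell-killing and DMSO as no toxicity.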
ATXN2 expr inh = Primary qHTS for Inhibitors of ATXN expression; HEK-293 ATXN2-luciferase reporter, luminescence, 24 h; Potency, µM (highest dose often 57 µM), actives largely listed as inhibitors; 360,000 tested, 0.72% active; AID 1745845, 2022; also: nearly all actives have a fitted effect of over 55% in size
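ATXN2-luciferase reporter cells (luciferase flanked by upstream and downstream ATXN2 gene portions) were treated 24 h at 37 °C with compounds at up to 57 uM. SteadyGlo luminescence gave expression; GF-AFC fluorescence gave viability.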
Six1-Eya2 inh = qHTS Assay for Inhibitors of the Six1/Eya2 Interaction. AlphaScreen GST-Six1/His-Eya2 binding, biochemical; active compounds read low. activity change, % (concentration not given with the values). 360,000 tested, 0.56% active; in the data active = activity change below about -65%; inconclusive = mostly about -30% to -63%
Target sequence (O00167 whole entry, looked up): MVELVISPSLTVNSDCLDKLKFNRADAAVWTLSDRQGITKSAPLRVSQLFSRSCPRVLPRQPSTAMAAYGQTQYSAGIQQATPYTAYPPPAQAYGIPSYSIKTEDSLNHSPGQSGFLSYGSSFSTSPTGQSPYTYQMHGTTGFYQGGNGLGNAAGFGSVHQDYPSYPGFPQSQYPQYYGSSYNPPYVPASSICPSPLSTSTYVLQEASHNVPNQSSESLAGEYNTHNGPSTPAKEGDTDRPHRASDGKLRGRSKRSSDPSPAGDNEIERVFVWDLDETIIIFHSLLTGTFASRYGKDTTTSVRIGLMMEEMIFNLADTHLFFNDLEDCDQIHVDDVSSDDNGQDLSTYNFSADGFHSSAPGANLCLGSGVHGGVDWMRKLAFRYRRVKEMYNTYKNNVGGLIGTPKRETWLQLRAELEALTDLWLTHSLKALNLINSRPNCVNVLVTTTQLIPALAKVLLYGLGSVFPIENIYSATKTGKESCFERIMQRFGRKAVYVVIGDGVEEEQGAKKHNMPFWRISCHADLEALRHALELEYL
Target sequence (Q15475 whole entry, looked up): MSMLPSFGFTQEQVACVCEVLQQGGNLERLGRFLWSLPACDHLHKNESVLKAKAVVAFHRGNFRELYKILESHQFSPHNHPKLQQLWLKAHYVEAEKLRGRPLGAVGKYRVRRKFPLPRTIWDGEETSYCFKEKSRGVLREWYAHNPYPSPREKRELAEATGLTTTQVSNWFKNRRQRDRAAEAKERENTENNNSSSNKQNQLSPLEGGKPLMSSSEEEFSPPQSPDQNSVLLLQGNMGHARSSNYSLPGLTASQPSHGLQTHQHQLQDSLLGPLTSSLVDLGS
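GST-Six1 + His-Eya2 (5X stock: 250/500 nM); Tris pH 8.0, 300 mM NaCl, 0.05% BSA, 0.02% Tween 20; GSH donor/Ni acceptor beads; 1 h 37 °C dark; AlphaScreen readout.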
ATXN viability = Viability Counterscreen for Primary qHTS for Inhibitors of ATXN expression. S2 cells (HEK-293 line with an ATXN2-luciferase reporter) viability, CellTiter-Fluor protease fluorescence, 24 h. 400,000 tested, 0.49% active. Potency, µM (doses to about 56.7 µM), usual class: cytotoxic; also: nearly all actives have a fitted effect of over 40% in size
TGFb inhibitor = qHTS for Inhibitors of TGF-b; HepG2 CAGA-GFP TGF-b/SMAD3 reporter, GFP fluorescence, 18 h; TGF-beta stimulated, 500 pg/mL final; Potency, µM (series often up to 46.1 µM), most hits filed as inhibitors; 410,000 tested, 1.2% active; AID 588855, 2011; also: nearly all actives have a fitted effect of over 65% in size
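TGF-beta reporter screen: HEPG2 CAGA-GFP, 1% FBS, 500 pg/mL TGF-beta final, 18 h; per-cell GFP summed per well; curves fitted and categorized by class.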
Each line names hits and unclear results; the compound was inactive in the other large screens. Sampled rows, rich in hits. Any-hit rate of the full collection: about 2.8%. Unless noted, calls follow the shape of the dose curve; as a rule, active = well fitted curve in the direction sought with a large enough effect; inconclusive = small, poorly fitted or top-dose-only effect, or another doubt; inactive = no such curve, though single readings can be large; an effect the other way counts as inactive or inconclusive.

CC(C)Oc1ccc(F)cc1-c1cc(C(=O)NCc2cc(C(F)(F)F)cc(C(F)(F)F)c2)[nH]n1	ATXN viability inconclusive, TGFb inhibitor 11.2µM
CCC(CC)c1nn2c(=O)cc(COc3ccc(NC(=O)c4ccc(Cl)cc4)cc3)nc2s1	none (no result: CtBP-E1A inh, Six1-Eya2 inh)
Nc1c(C(=O)NCc2ccc(F)cc2)c2nc3ccccc3nc2n1CCCN1CCOCC1	HepG2 tox 18µM, ATXN2 expr inh inconclusive, TGFb inhibitor inconclusive
N#CCCN(Cc1ccccc1)C(CCc1ccccc1)C(=O)NC1CCCCC1 (stereo not drawn)	ATXN2 expr inh inconclusive, ATXN viability inconclusive, TGFb inhibitor 12.6µM
COc1ccc(-c2cc(=O)c3c(O)cc(O[C@@H]4O[C@H](CO[C@@H]5O[C@@H](C)[C@H](O)[C@@H](O)[C@@H]5O)[C@@H](O)[C@H](O)[C@@H]4O)cc3o2)cc1O	none (no result: CtBP-E1A inh, HepG2 tox, Six1-Eya2 inh, ATXN viability, TGFb inhibitor)
N#Cc1c(NC(=O)c2ccccc2Cl)n(Cc2ccccc2)c2nc3ccccc3nc12	TGFb inhibitor 7.9µM
COc1ccc([C@H]2/C=C\CN(C(=O)C3CCCC3)[C@@H](C)C(=O)N2Cc2ccc(F)cc2)cc1	ATXN2 expr inh inconclusive, ATXN viability 20µM
CCNC(=S)NNC(=O)c1ccccn1	CtBP-E1A inh -95.9, Six1-Eya2 inh -95.3
O=C(Cn1cc(S(=O)(=O)c2ccc(F)cc2)c(=O)c2cc3c(cc21)OCO3)Nc1ccccc1	none (no result: CtBP-E1A inh, Six1-Eya2 inh)
COc1ccccc1OCCN1CSC(=S)N(C)C1	ATXN2 expr inh 28.2µM, ATXN viability inconclusive, TGFb inhibitor inconclusive
COc1ccccc1CNC(=O)c1cc2cccc3c2n1CCS3	none (no result: CtBP-E1A inh, ATXN2 expr inh, Six1-Eya2 inh, ATXN viability)
O=C(Nc1cccc(-n2cnnn2)c1)c1ccccc1Br	none
CCOC(=O)c1c(NC(=O)COC(=O)c2ccc(Cl)nc2)sc(C(=O)N(C)C)c1C	none
Cc1cc(C)c2c(n1)SCC(=O)N2CC(=O)Nc1cccc(C)c1C	TGFb inhibitor inconclusive (no result: CtBP-E1A inh, Six1-Eya2 inh)
CC(=O)NC(c1ccccc1)c1cc([N+](=O)[O-])c2cccnc2c1O (stereo not drawn)	CtBP-E1A inh -91.3, ATXN2 expr inh inconclusive, Six1-Eya2 inh -94.3, ATXN viability inconclusive, TGFb inhibitor inconclusive
CC(=O)N1CCC[C@H]1C(=O)NCC1Cc2cc(-c3cccc(OC(F)(F)F)c3)ccc2O1 (stereo partly drawn)	none (no result: CtBP-E1A inh, HepG2 tox, ATXN2 expr inh, Six1-Eya2 inh, TGFb inhibitor)
COc1cccc(Nc2nnc(SCC(=O)Nc3sccc3C(N)=O)s2)c1	ATXN viability inconclusive (no result: CtBP-E1A inh, ATXN2 expr inh)
CC(CN1CCN(CCOCCO)CC1)CN1c2ccccc2Sc2ccc(Cl)cc21 (stereo not drawn)	HepG2 tox 12.6µM, ATXN viability inconclusive, TGFb inhibitor inconclusive (no result: ATXN2 expr inh)
CCN(c1cccc(C)c1)C(CNS(=O)(=O)c1ccccc1)c1ccccc1 (stereo not drawn)	ATXN2 expr inh inconclusive, ATXN viability inconclusive, TGFb inhibitor inconclusive (no result: CtBP-E1A inh, Six1-Eya2 inh)
O=C(Nc1cccc(Br)c1)c1cc(S(=O)(=O)N2CCCCC2)c[nH]1	none (no result: CtBP-E1A inh, ATXN2 expr inh, Six1-Eya2 inh, ATXN viability)
Cc1ccc(OCCNC(=O)[C@H]2O[C@@H](n3ccc(N)nc3=O)[C@H](O)[C@@H]2O)cc1C	none
COc1ccc(C(N)c2nccc3cc(OC)c(OC)cc23)cc1OC (stereo not drawn)	CtBP-E1A inh inconclusive, Six1-Eya2 inh -75
O=C(CN1CCCC1)N/N=C/c1c(O)ccc2ccccc12	CtBP-E1A inh -91.3, ATXN2 expr inh 2.82µM, Six1-Eya2 inh -90.2, ATXN viability inconclusive
CCOc1ccc(Nc2nc(N)c3ccccc3n2)cc1	HepG2 tox 15.8µM, ATXN2 expr inh inconclusive
CCOc1ccc(N2C(=O)c3[nH]nc(-c4ccc(OC)cc4)c3C2c2cccs2)cc1 (stereo not drawn)	ATXN2 expr inh inconclusive, ATXN viability 18µM, TGFb inhibitor inconclusive (no result: CtBP-E1A inh, Six1-Eya2 inh)
CC1CCc2c(cc(-c3ccccc3)n2-c2ccc(C(=O)NC(C)C)cc2)C1 (stereo not drawn)	TGFb inhibitor 7.9µM (no result: CtBP-E1A inh, ATXN2 expr inh, Six1-Eya2 inh, ATXN viability)
CC(C)CC(=O)Nc1n[nH]c2c1CN(C(=O)C1CCN(C)CC1)C2(C)C	ATXN2 expr inh 1.1µM (no result: CtBP-E1A inh, HepG2 tox, Six1-Eya2 inh, ATXN viability, TGFb inhibitor)
Nc1cccc2nc3ccccc3cc12	ATXN2 expr inh 7.94µM, TGFb inhibitor inconclusive (no result: ATXN viability)
CCOC(=O)c1ccc(N2C(=O)c3[nH]nc(-c4ccc(OCC)cc4)c3C2c2ccc(OC)cc2OC)cc1 (stereo not drawn)	TGFb inhibitor inconclusive (no result: CtBP-E1A inh, Six1-Eya2 inh)
N/C(=N\S(=O)(=O)c1cc(C(F)(F)F)cc(C(F)(F)F)c1)c1ccc(Cl)cc1	ATXN2 expr inh inconclusive, ATXN viability inconclusive, TGFb inhibitor 10µM
CC(C)(CNC(=O)c1cnn(-c2ncc3c(n2)-c2ccccc2CCC3)c1C1CC1)N1CCOCC1	none (no result: CtBP-E1A inh, HepG2 tox, ATXN2 expr inh, Six1-Eya2 inh, TGFb inhibitor)
Oc1cccc(C(Nc2ccccn2)c2ccc3cccnc3c2O)c1Cl (stereo not drawn)	ATXN2 expr inh 8.9µM, ATXN viability inconclusive, TGFb inhibitor inconclusive (no result: CtBP-E1A inh, Six1-Eya2 inh)
COc1ccc(C(CCN2CCCC(C)C2)c2c(OC)cc(OC)c3c(-c4ccccc4)cc(=O)oc23)cc1 (stereo not drawn)	ATXN2 expr inh inconclusive, TGFb inhibitor inconclusive (no result: ATXN viability)
O=C1CC(=Nc2ccc([N+](=O)[O-])cc2)NN1c1c(Cl)cc(Cl)cc1Cl	TGFb inhibitor 16µM (no result: ATXN2 expr inh)
COc1ccccc1NC(=O)C1=C(C)NC2=C(C(=O)CC(c3ccc(OC)c(OC)c3)C2)C1c1coc2ccccc2c1=O (stereo not drawn)	Six1-Eya2 inh -78
COC(=O)C1=C(C)NC(C)=C(C(=O)OCCc2ccc(N3CCN(C(c4ccccc4)c4ccccc4)CC3)cc2)C1c1cccc([N+](=O)[O-])c1 (stereo not drawn)	none (no result: CtBP-E1A inh, HepG2 tox, Six1-Eya2 inh, TGFb inhibitor)
COc1cc(OC)cc(C(=O)NCCc2csc(-c3ccc(C(F)(F)F)cc3)n2)c1	none (no result: CtBP-E1A inh, ATXN2 expr inh, Six1-Eya2 inh, ATXN viability)

Screens (PubChem)
